# Tests used:
# Assay in all cases: PBM binding z-score (relative to random genomic background probes); higher = stronger binding; sequences stand for … in GC…GCGATTGACAGCGTAGAATGAAGG
# [1] = test system: FXR:RXRa (NR concentration 270 nM, RXRa partner concentration 90 nM)
# Procedure, shortened: (§1)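 Binding buffer was PBS pH 7.4 with 2% milk, 0.02% Triton X-100, 1 mM DTT, 0.2 mg/mL BSA and 0.4 mg/ml salmon testes DNA. In it, ligand-free nuclear receptor dimers were incubated 1 h on custom Agilent 4×180K protein-binding microarrays carrying double-stranded probes. Antibodies against each partner (one per run) detected binding, and z-scores were calculated against random background probes after regression normalization of scanned fluorescence.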
# [2] = test system: LXRa:RXRa (NR concentration 270 nM, RXRa partner concentration 90 nM)
# Procedure, shortened: as §1
# [3] = test system: LXRa homodimer (NR concentration 270 nM)
# Procedure, shortened: as §1
# [4] = test system: LXRb:RXRa (NR concentration 270 nM, RXRa partner concentration 90 nM)
# Procedure, shortened: as §1
# [5] = test system: LXRb homodimer (NR concentration 270 nM)
# Procedure, shortened: as §1
# [6] = test system: PPARa:RXRa (NR concentration 270 nM, RXRa partner concentration 90 nM)
# Procedure, shortened: as §1
# [7] = test system: PPARg:RXRa (NR concentration 180 nM, RXRa partner concentration 90 nM)
# Procedure, shortened: as §1
# [8] = test system: PPARg:RXRa 270nM:90nM, anti-RXR (NR concentration 270 nM, RXRa partner concentration 90 nM)
# Procedure, shortened: as §1
# [9] = test system: PPARg:RXRa 30nM:10nM, anti-RXR (NR concentration 30 nM, RXRa partner concentration 10 nM)
# Procedure, shortened: as §1
# [10] = test system: PPARg:RXRa 90nM:30nM, anti-RXR (NR concentration 90 nM, RXRa partner concentration 30 nM)
# Procedure, shortened: as §1
# [11] = test system: PPARg:RXRa DBDmut IVT, anti-RXR (DBD mutation: RXRa K156A/R161A, NR concentration 270 nM, RXRa partner concentration 90 nM)
# Procedure, shortened: as §1
# [12] = test system: PPARg:RXRa IVT, anti-PPARg (NR concentration 270 nM, RXRa partner concentration 90 nM)
# Procedure, shortened: as §1
# [13] = test system: PPARg DBDmut:RXRa IVT, anti-PPARg (DBD mutation: PPARg1 K132A/R137A, NR concentration 270 nM, RXRa partner concentration 90 nM)
# Procedure, shortened: as §1
# [14] = test system: PPARg DBDmut IVT, anti-PPARg (DBD mutation: PPARg1 K132A/R137A, NR concentration 270 nM)
# Procedure, shortened: as §1
# [15] = test system: PPARg homodimer (NR concentration 180 nM)
# Procedure, shortened: as §1
# [16] = test system: PXR:RXRa (NR concentration 270 nM, RXRa partner concentration 90 nM)
# Procedure, shortened: as §1
# [17] = test system: PXR homodimer (NR concentration 270 nM)
# Procedure, shortened: as §1
# [18] = test system: RARa:RXR (NR concentration 270 nM, RXRa partner concentration 90 nM)
# Procedure, shortened: as §1
# [19] = test system: RARa homodimer (NR concentration 270 nM)
# Procedure, shortened: as §1
# [20] = test system: RARb:RXRa (NR concentration 270 nM, RXRa partner concentration 90 nM)
# Procedure, shortened: as §1
Sequence,PBM binding z-score [1],PBM binding z-score [2],PBM binding z-score [3],PBM binding z-score [4],PBM binding z-score [5],PBM binding z-score [6],PBM binding z-score [7],PBM binding z-score [8],PBM binding z-score [9],PBM binding z-score [10],PBM binding z-score [11],PBM binding z-score [12],PBM binding z-score [13],PBM binding z-score [14],PBM binding z-score [15],PBM binding z-score [16],PBM binding z-score [17],PBM binding z-score [18],PBM binding z-score [19],PBM binding z-score [20]
ATCACTAGGTAACAAGTTCAGTGAAAGAGAGGAC,0.674,0.942,0.705,0.664,0.576,1.94,3.04,3.04,1.14,2.5,5,4.3,1.27,0.914,1.31,1.95,2.35,0.935,1.41,1.8
CCTTACGGGTCACGAGATTATAGCACGACGAGCG,6.02,4.05,0.0796,3.37,0.00532,5.42,6.21,5.93,2.99,4.95,4.81,4.72,1.92,0.779,2.33,3.46,0.13,4.62,1.2,4.26
GGAACGAGGGCATTCGAGTTGTTAGCATGGCGAT,0.97,0.548,-0.561,-0.135,-0.712,1.18,0.562,0.571,-0.377,0.0631,3.22,1.99,-0.193,-0.86,-0.473,1.99,0.576,0.173,-0.666,1.81
CGCCCAAGGTCAAGGTCAGTGAAAGAGACTCGAA,7.66,5.71,1.02,4.47,1.05,5.96,6.1,5.9,2.41,4.9,3.15,4.18,0.61,-0.556,3.84,4.83,0.538,5.32,1.22,5.62
TGTCAAAGTGCAAAGGTAACGTAAGTATCCACAC,1.4,1.63,-0.525,1.5,-0.151,3.32,5.23,5.16,2.4,4.4,0.00516,2.98,0.574,0.92,1.09,1.76,0.397,2.57,0.0756,2.38
GCTTGTAGATCAAGGTAAAGAAAGACTAAGCTAA,-0.136,-0.278,-0.768,-0.413,-0.986,-0.222,0.0186,0.28,-0.318,-0.167,0.905,0.644,-0.0923,0.000518,-0.791,-0.53,-0.448,0.178,-0.716,-0.161
CCTCGGAGGACACAAGGTCAGAGCTGTCCGCTTT,1.95,2.18,0.422,1.25,-0.693,2.17,0.424,1.15,-0.626,0.468,0.831,0.883,-1.16,-1.74,1.72,2.35,0.133,2.25,0.096,3.46
GCGACTGGGTCAAAGCAGGTTACCATAAGGTTGG,3.12,3.67,-0.265,2.21,-0.807,4.27,4.75,4.75,2.08,3.49,5.8,6.15,0.18,0.407,1.75,3.55,-0.492,3.29,-0.492,3.19
GCGACTGGGGCATCAGCAGGTAACCATAACTTAA,-0.303,-0.254,-0.127,0.0489,-0.791,0.658,0.905,0.685,-0.0973,0.285,3.85,3.1,-0.465,-0.924,0.206,-0.194,-0.176,0.582,-0.479,0.352
TTACCAAGGTGAAAGGTCGTGGATGCACGCCTTG,3.68,3.62,-0.0355,3.01,-0.715,5.66,9.46,8.31,7.31,8.54,3.06,5.11,0.851,-0.117,2.21,4.12,0.543,6.44,0.268,3.33
CCTACTGGGCCACGAAAGGTCGTTGATTCAGTGA,0.933,1.81,0.373,1.5,-0.704,2.67,2.53,2.93,0.0833,1.96,5.8,5.18,-0.547,-0.744,1.16,2.77,0.256,2.19,-0.764,1.84
CTACCAAGGTGAACAAGGTAGTTGATTACTATTC,0.29,0.269,-0.28,0.647,-0.774,1.19,0.675,0.808,0.0377,0.215,2.65,2.48,0.56,0.814,0.0631,0.0464,-0.0276,0.456,-0.151,1.53
TCATATAGGTATAAGGTGAAAGTCGGTGTGGTAA,1.55,1.21,0.319,1.37,0.352,3.14,3.92,5.38,5.06,5.68,2.8,2.27,1.02,0.854,1.32,0.935,0.866,1.62,1.54,1.23
ACTTACGGGTCAACGCGGTTATAGCACGCGTATA,6.63,4.76,0.698,4.08,0.727,5.52,4.9,5.47,1.84,4.14,3.64,4.12,1.26,1.32,1.91,3.92,0.241,4.45,0.802,4.04
CCTACTGGGCCAAAGGTCATCGATTCCAATGCTC,4.44,5.28,3.59,4.41,0.378,6.8,11.5,10.6,10.6,11.5,4.64,6.76,0.425,-0.332,3.7,5.15,0.811,6.16,1.37,4.7
CAAACTATGTCAAAGGTCAAAGTCGAGCCAACCA,6.52,6.3,5.11,5.79,2.93,7.19,11.9,10.2,10.4,11.8,5.12,6.61,1.88,0.733,3.54,5.93,1.52,7.09,2.38,5.1
ATCCCTAGGTAAGACTCAGTTCAGTGAAGAACGC,0.273,0.364,0.479,0.29,0.516,-0.0282,0.0747,-0.195,-0.259,-0.0563,0.0897,-0.242,-0.265,0.674,0.578,1.06,1.32,0.256,0.532,0.244
ATCTCTAGGTAAGACGCAGTTCAGTGAAGAACGC,0.238,0.0302,0.0448,-0.176,0.151,-0.0926,0.38,0.423,0.101,0.323,1.69,0.781,-0.276,0.85,0.0862,0.526,0.389,-0.309,0.278,0.0267
TCGAGTAGGTTATTCGGGGCATTCAGCCAACATA,1.16,1.05,0.0577,1.51,-0.7,1.69,0.35,1.19,1.13,1.07,3.04,2.49,-0.276,-0.446,-0.00227,0.948,0.669,0.746,-0.612,0.781
CCTATTAGTTGACCATAAAGGCAACCGAAGCTCG,0.384,0.566,0.992,0.76,0.816,-0.0568,0.377,0.275,0.147,0.00767,0.277,0.572,0.612,1.06,1.55,0.343,1.08,0.436,2.45,0.404
TCTAGTTGGTCAAAGGTCCCACACTCGAAATGCG,1.07,1.18,0.135,1.26,0.288,3.33,6.7,7.21,6.42,7.55,2.94,3.27,0.799,1.15,1.16,0.98,-0.0577,1.49,1.06,1.67
AGAATGAGGTTAAGATCAGCGAAACAGAATACAT,2.2,1.69,-0.0518,1.54,-0.0572,3.72,2.3,2.38,0.794,1.74,1.69,2.37,1.19,0.858,-0.266,0.978,0.422,1.82,0.555,1.83
CTTTACGGGTCACTCCAGGTTATAGCATCGGAGT,5.38,7.71,3.92,5.61,1.09,4.97,4.47,4.7,1.86,3.42,4.09,4.57,1.34,1.05,2.31,5.1,0.416,3.97,0.111,3.96
ACTAGCAGGCCAAGGGTCACTCGAGATTAGTCCG,2.44,2.89,0.209,2.6,-0.293,4.51,7.9,7.44,6.36,8.11,1.3,3.54,-0.0207,-0.0831,2.15,3.15,-0.376,3.97,0.545,3.48
ATATGTAGGTTACATCCGGATCATTCAGGCTATG,0.642,3.17,0.493,1.65,0.498,3.35,5.19,4.14,1.64,3.4,7.7,7.49,3.14,2.67,1,0.73,0.559,1.04,0.899,1.05
GCAGACAGCTGAAACGCAGGTAACTCAGGGTGGC,-0.689,-0.548,-0.369,-1.06,-1.49,-0.559,0.436,-0.461,-0.695,-0.928,-0.593,-0.619,-0.401,-0.834,-1.24,-0.942,-0.526,-0.648,-0.637,-0.402
CTAGAAAGGTCGGTTGAGGTGAGTATACGGATAA,3.11,1.64,-0.0561,1.64,-0.0428,2.6,0.509,1.1,0.117,0.585,0.237,1.18,0.0511,0.00122,1.34,3.37,0.245,2.6,0.889,3.03
CCTGCTAGGTCAATGGTCAGCTTAAGCAGCTCGC,3.08,2.28,-0.0012,1.51,-0.1,3.13,4.41,5.21,2.37,4.79,4.75,4.06,-0.513,-0.387,1.92,1.05,-0.588,1.88,-0.443,3.84
